Only some compounds are listed: those with a hit (about 21% of all), similar ones and a draw of the others.
DRD3 agonist = activates the human D3 dopamine receptor; P35462; D3R DiscoveRx beta-arrestin cells, luminescence, 90 min; max activation, %; hit rate 0.58% among 410,000; in the data active = max activation above about 30%; note: 0% is about no effect
Target sequence (P35462 whole entry, looked up): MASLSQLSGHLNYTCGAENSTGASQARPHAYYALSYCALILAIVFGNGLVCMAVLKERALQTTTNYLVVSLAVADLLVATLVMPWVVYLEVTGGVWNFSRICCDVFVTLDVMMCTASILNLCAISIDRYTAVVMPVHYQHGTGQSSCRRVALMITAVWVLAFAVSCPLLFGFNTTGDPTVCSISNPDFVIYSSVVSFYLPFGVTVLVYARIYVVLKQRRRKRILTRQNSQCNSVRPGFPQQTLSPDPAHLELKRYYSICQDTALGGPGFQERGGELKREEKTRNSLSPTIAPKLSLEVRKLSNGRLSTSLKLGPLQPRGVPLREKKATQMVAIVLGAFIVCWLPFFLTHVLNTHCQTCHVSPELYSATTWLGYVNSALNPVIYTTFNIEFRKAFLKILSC
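Agonist mode: compounds and dopamine controls were applied to plated cells for 90 min at 37 degrees C after an overnight attachment at 1500 cells/well. Luminescent read-out followed 30 - 60 minutes at room temperature with DiscoveRx detection reagent.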
ClpP mod = qHTS Assay for Activators of ClpP; Potency, µM (highest dose often 57.5 µM), for the others: at the top dose activity change, negative = active; AID 651965, 2013; ATP-dependent Clp protease proteolytic subunit (Bacillus subtilis (strain 168)), P80244; purified B. subtilis ClpP, FRET peptide cleavage, 20 min; hit rate 1.9% among 340,000; active = well fitted falling curve with a large enough effect; inconclusive = small, poorly fitted or top-dose-only effect; inactive = no such curve, though single readings can be large or run the other way; note: potency is the fitted concentration of half-maximal effect; the source files actives as falling curves though it sought activators and does not explain the sign; nearly all actives have a fitted effect of over 65% in size
Target sequence (P80244 whole entry, looked up): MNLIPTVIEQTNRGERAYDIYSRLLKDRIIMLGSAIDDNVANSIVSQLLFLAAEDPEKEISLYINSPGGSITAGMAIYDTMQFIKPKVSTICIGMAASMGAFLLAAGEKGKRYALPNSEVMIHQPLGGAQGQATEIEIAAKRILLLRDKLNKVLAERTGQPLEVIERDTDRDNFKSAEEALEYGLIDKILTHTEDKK
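Buffer: 100 mM Tris/HCl pH8, 100 mM KCl, 0.05% low protease BSA, 2.5% glycerol, 0.01% Tween-20. ClpP 10 microg/mL final; 20 min RT; delta FRET normalized to ADEP and DMSO controls.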
DT40 TDP1 CPT = DT40-hTDP1 cell growth loss with CPT | chicken DT40 Tdp1-/-;hTDP1 cells + 20 nM CPT, ATP luminescence, 48 h | Potency, µM (top dose mostly 46.2 µM), without a hit: top-dose activity change, negative = growth inhibition, hits mostly inhibitors | hit rate 12% among 420,000 | AID 686979; note: potency is the fitted concentration of half-maximal effect; % is set by controls: 0 for no effect and ±100 for the full control effect; nearly all actives have a fitted effect of over 55% in size
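Cell growth measured by CellTiter-Glo luminescence after a minimum 48 h, 37 C compound exposure with 20 nM CPT in Tdp1-knockout DT40 cells stably expressing hTDP1, seeded 400/well; qHTS titration format.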
IL-1B inflam inh = blocks inflammasome-driven IL-1 beta release; activity change, % at 57.5 µM; THP-1 LPS/ATP IL-1B secretion, AlphaLISA, 16 h; active compounds read low; hit rate 4.7% among 360,000; AID 743279; in the data active = activity change below about -50%; inconclusive = mostly about -30% to -49%; note: % is set by controls: 0 for no effect and ±100 for the full control effect
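Secreted IL-1B measured by AlphaLISA bead assay after 16 h compound exposure of THP-1 cells; compounds (final up to 57.5 uM) added 1 h before LPS (250 ng/mL) and ATP (1.25 mM) stimulation; lower signal means less secretion.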
TDP1 cell noCPT = qHTS for Inhibitors of human tyrosyl-DNA phosphodiesterase 1 (TDP1): qHTS in cells in absence of CPT; Potency, µM (titrated, usually from 46.2 µM), for inactives: at the highest dose activity change, negative = growth inhibition, usual class: inhibitors; hit rate 15% among 420,000; AID 686978, 2013; DT40 Tdp1-/- hTDP1 cells, no CPT, ATP luminescence, 48 h; note: potency is the fitted concentration of half-maximal effect; % is set by controls: 0 for no effect and ±100 for the full control effect; nearly all actives have a fitted effect of over 55% in size
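Seeded 400 DT40-hTDP1 cells/well (vehicle DMSO, no 20 nM CPT); pinned compounds; ≥48 hr at 37 °C; CellTiter-Glo luminescence as viability measure.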
D3 antag = D3 dopamine receptor (human) antagonism. P35462. D3R cells, DiscoveRx beta-arrestin luminescence, antagonist mode; active compounds read low. max response, negative = inhibition, %. hit rate 2.5% among 360,000; in the data active = max response below about -50%; inconclusive = no clear call, values can overlap the other calls; note: % is set by controls: 0 for no effect and ±100 for the full control effect
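Cells expressing the human receptor were seeded at 1500 cells/well, incubated overnight at 37 degrees C in 5% CO2, then exposed to library compounds with dopamine controls for 90 minutes at 37 degrees C before luminescent detection.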
Numbers without * were called inactive; ? = inconclusive; . = not tested or not shown; [ ] = another dose, or the depositor's remark. Unless noted, calls come from the whole dose curve; as a rule, active = well fitted inhibition curve with a large enough effect; inconclusive = small, poorly fitted or top-dose-only effect; inactive = flat fitted curve, though single readings scatter.

SMILES | DRD3 agonist | ClpP mod | DT40 TDP1 CPT | IL-1B inflam inh | TDP1 cell noCPT | D3 antag
CCc1ccc(/C=C(/C#N)c2nc(-c3ccc(C)cc3)cs2)cc1 | 8.1 | -1.1% | -17.5% | . | -13.7% | .
CCc1ccccc1N(CC(=O)NC(C)C)C(=O)CCC(=O)Nc1nccs1 | 3.4 | 0.5% | -20.0% | ? | -2.5% | -7.1
Cc1cc2oc(C(=O)Nc3sc4c(c3C(=O)NCC3CCCO3)CCCC4)cc(=O)c2cc1C (configuration not stated) | -6.5 | -1.6% | -0.5% | . | -3.1% | .
O=C1C=CN(C2OC(CO)C(O)C2O)C(=O)C1 (configuration not stated) | 3.9 | 0.2% | 8.2µM* | -9.4 | 3.66µM* | 5.6
COc1cc(/C=N/NC(=O)COc2cccc(F)c2)ccc1OS(=O)(=O)c1ccc(C)cc1 | -8.9 | -3.6% | 18.4µM* | 2.5 | 25.9µM* | -53.3*
CCN(CC(=O)NC1CCS(=O)(=O)C1)S(=O)(=O)c1cc(C)ccc1C (configuration not stated) | 2.5 | 0.5% | 6.5% | 3.0 | -0.1% | 5.8
CS(=O)(=O)N1CCCCC1c1cc(C(=O)NCc2ccc(F)cc2)no1 (configuration not stated) | -12.8 | -0.1% | -28.8% | 7.5 | -26.2% | -87.8*
O=C(c1ccc(Cl)cc1)C1CCCN(Cc2cccn2-c2ccccn2)C1 (configuration not stated) | -16.6 | -0.2% | 9.2µM* | -80.4* | ? | 0.3
COc1ccc(NC(=O)CC2C(=O)N(c3ccc(OC)cc3)C(=O)N2Cc2ccc(OC)c(OC)c2)cc1 (configuration not stated) | -6.9 | -0.3% | -22.2% | 12.1 | -30.2% | 4.3
O=C(c1ccc2c(Cl)c3c(nc2c1)CCCC3)N1CCC(N2CCCCC2)CC1 | 0.7 | 0.9% | ? | -69.4* | ? | 16.0
CCc1cc(C(=O)Nc2nc(-c3ccccn3)cs2)sc1C | -27.6 | -6.2% | 4.61µM* | 114.3 | 2.91µM* | -4.1
COCCNc1nc(-c2ccccc2CO)c2sc(-c3ccccc3)cc2n1 | -8.3 | 4.8% | 1.3µM* | 19.5 | 1.84µM* | ?
CCOC(=O)c1c(S(=O)(=O)N2CCC(C(=O)Nc3ccc(C)cc3C)CC2)c(C)n(C)c1C | 3.3 | 1.3% | -11.4% | . | -16.8% | .
COC(=O)c1ccc(CNC(=O)COC(=O)COc2ccc(OC)cc2)cc1 | -1.5 | . | -1.6% | 0.0 | 5.0% | 9.3
CCc1cc2c3c([nH]c2cc1S(=O)(=O)N1CCC2(CC1)OCCO2)CCCC3=O | -3.4 | -1.7% | 23.1µM* | -15.7 | 16.4µM* | 3.2
CC(=O)CC/C=C(\C)CC/C=C(\C)CC/C=C(\C)CCC=C(C)C | -4.7 | . | -13.0% | . | -16.5% | .
CCOc1cc2c(cc1OCC)C(c1ccccc1)N(c1ccccc1)C(=O)C2 (configuration not stated) | 0.4 | 0.8% | 16.4µM* | -17.6 | 16.4µM* | 17.6
CCn1c2ccccc2c2cc(NC(=O)c3cccc(OC)c3)ccc21 | -14.3 | -11.4% | 8.91µM* | ? | 7.94µM* | -20.8
Cc1cc(C)c(C(=O)/C=C/c2ccco2)c(=O)[nH]1 | 4.0 | . | 2.8% | ? | -6.0% | -3.1
COc1cc2c(cc1OC)CN(C(=O)c1cc(S(=O)(=O)N3CCOCC3)ccc1C)CC2 | -3.1 | -3.3% | -3.1% | -12.7 | ? | 3.5
O=C(O)C1CCCCN1S(=O)(=O)c1ccccc1 (configuration not stated) | -1.2 | -1.6% | 2.3% | 11.6 | 4.0% | -5.8
O=C(Nc1nnc(-c2ccc3c(c2)CCCC3)o1)c1ccc(Cl)cc1Cl | -10.4 | -18.2% | 13µM* | 0.0 | ? | 7.3
Cc1ccc(CC(=O)Nc2ccc([N+](=O)[O-])cc2C)cc1 | 3.6 | 0.0% | -14.8% | -56.7* | -4.1% | -0.5
CCC(=O)Nc1nnc(S(=O)(=O)N(C)c2cc(C)cc(C)c2)s1 | -7.2 | 0.1% | -0.9% | 3.5 | -9.3% | 8.9
O=C(N/N=C/c1ccc(-c2ccc([N+](=O)[O-])cc2)o1)c1cccnc1 | 5.6 | -0.3% | 1.2% | -11.4 | -21.7% | -9.2
SMILES | DRD3 agonist | ClpP mod | DT40 TDP1 CPT | IL-1B inflam inh | TDP1 cell noCPT | D3 antag
Cc1ccccc1NC(=O)CN1C(=O)S/C(=C/c2cccnc2)C1=O | -3.1 | -7.3% | -7.2% | 27.8 | 13.8% | 15.9
COc1ccc(C(=O)Nc2ccccc2C(=O)Nc2ccncc2)cc1 | 6.1 | -8.5% | ? | -17.7 | 16.4µM* | -0.5
Cc1ccc(-c2nc3sc(CCNC(=O)c4ccc(Br)o4)c(C)n3n2)cc1 | 11.9 | 0.3% | ? | . | 29.1µM* | .
O=C(NC(=S)NNC(=O)c1cccs1)c1ccco1 | 24.2 | -1.0% | ? | 6.1 | ? | 28.0
O=c1cc(-c2cccnc2)oc2c1ccc1ccccc12 | 7.6 | . | ? | . | 23.1µM* | 4.4
Cc1ccc2c(c1)sc[n+]2Cc1ccccc1 | -16.1 | -5.4% | 13µM* | 12.6 | 13µM* | ?
COC(=O)Nc1nc2ccc(SC(C)C)cc2[nH]1 | -38.4 | -5.8% | 0.82µM* | 33.5 | 3.26µM* | -16.6
Cc1ccc(NC(=O)COc2ccc(N(C)S(=O)(=O)c3ccc(F)cc3)cc2)cc1 | -3.7 | 0.7% | ? | -9.3 | 16.4µM* | 0.2
COc1ccc(C(C#N)=C2C=CC(=NO)C(C)=C2Cl)cc1 | -16.0 | 3.4% | 10.3µM* | -82.1* | 7.31µM* | 0.0
O=C(COc1ccc(Br)cc1)NCCN1CCCC1 | -17.8 | -6.6% | -1.6% | -4.3 | 20.6% | ?
C=CCOCC(O)Cn1c(N2CCCC2)nc2c1c(=O)[nH]c(=O)n2C (configuration not stated) | 1.7 | -3.1% | 4.4% | -2.8 | 11.4% | 0.8
CC(C)CC(=O)N1c2nc(C(C)C)nn2C2(CCCCC2)[C@@H]2CCCC[C@@H]21 | -17.3 | -0.9% | 3.7% | . | ? | .
Cc1ccc(OCC(=O)Nc2ccc3nc(SCC(=O)N4CCCC4)sc3c2)cc1C | 9.6 | -0.8% | -94.8% | . | 23.1µM* | .
COc1ccc(N2CCC(CNC(=S)Nc3cc(C)ccc3C)C2)cc1 (configuration not stated) | -15.4 | -1.4% | 16.4µM* | 0.0 | 16.4µM* | -0.9
C=CCC1(NCc2ccco2)CCN(CC)CC1 | -14.8 | -4.1% | -21.8% | -14.1 | 0.2% | -1.8
COC(=O)c1ccc(NC(=O)c2c(NCc3cccc(F)c3)sc3c2CCCC3)cc1 | -11.5 | -0.8% | 20.6µM* | . | 16.4µM* | .

Source: PubChem BioAssay
